CHX counter = Cycloheximide Counterscreen for Small Molecule Inhibitors of Shiga Toxin | AID 2314, 2010 | cell reporter, cycloheximide protein synthesis inhibition counterscreen | 300,000 tested, 12% active | max response, %; in the data active = max response mostly above about 13%, no sharp cut-off; inactive = mostly below about 14%; note: read at 38.3 µM for the half of the compounds with a filed dose
LmPK inhibitor = qHTS Assay for Inhibitors of Leishmania Mexicana Pyruvate Kinase (LmPK) | Q27686 | purified LmPK, Kinase-Glo ATP luminescence, 1 h | 290,000 tested, 0.37% active | Potency, µM (doses to about 57.5 µM), hits mostly inhibitors
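In 50 mM imidazole pH 7.2 with 7 mM MgCl2, LmPK (0.1 nM) turned over PEP (0.5 mM) and ADP (0.1 mM) for 1 h at room temperature. Luciferase read-out of ATP.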
Pf growth 48h = Primary qHTS for delayed death inhibitors of the malarial parasite plastid, 48 hour incubation; Potency, µM (top dose mostly 28.7 µM), hits mostly inhibitors; P. falciparum luciferase growth in erythrocytes, 48 h; 310,000 tested, 5.9% active
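Growth was read as firefly luciferase luminescence after a 48 h, 37 C, 5% CO2 exposure of compounds to reporter-bearing P. falciparum cultures (0.1% parasitemia, 2% hematocrit final) in Albumax-supplemented RPMI 1640.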
Shiga inhibitor = A qHTS for Small Molecule Inhibitors of Shiga Toxin; Vero cells, Shiga toxin protein synthesis inhibition reporter; inhibition, % at 38.7 µM; 290,000 tested, 9.2% active; AID 2315, 2010; in the data active = inhibition mostly above about 28%, no sharp cut-off; inactive = mostly below about 43%
Pf growth 96h = Primary qHTS for delayed death inhibitors of the malarial parasite plastid, 96 hour incubation; AID 504834, 2011; 320,000 tested, 6.9% active; Potency, µM (series often up to 28.7 µM), actives largely listed as inhibitors; P. falciparum luciferase reporter growth, 96 h
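Parasite growth measured via integrated firefly luciferase reporter in P. falciparum. Infected erythrocytes at 2% hematocrit, 0.05% parasitemia final were treated 96 hours at 37 C under 5% CO2, and luminescence was read.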
Of the large screens only hits and unclear results are named; the others gave an inactive call. Most compounds without a hit are left out; they make up all but 22% or so of the library. Unless noted, calls come from the whole dose curve; as a rule, active = well fitted inhibition curve with a large enough effect; inconclusive = small, poorly fitted or top-dose-only effect, or another doubt; inactive = no such curve, though single readings can be large or run the other way.

CCOC(=O)c1c(C)[nH]c(C(=O)C(C)Sc2ccc(Cl)cc2)c1C (configuration not stated)	CHX counter 19
CC1CC(C)(C)NC(=S)N1CCC(=O)N1CCc2ccccc21 (configuration not stated)	Pf growth 48h inconclusive, Pf growth 96h inconclusive
COC(=O)c1sc(-c2ccc(C(C)(C)C)cc2)cc1NC(=O)CSCC(=O)O	CHX counter 15
Cc1cc(Br)ccc1NCc1ccccn1	CHX counter 31, Shiga inhibitor 67
CCCCn1c(=N)n(CC(=O)c2ccc(Br)s2)c2ccccc21	Pf growth 48h 10µM, Pf growth 96h 12µM
Cc1cc[n+](-c2ccccc2)c2ccccc12	Pf growth 48h 12µM, Pf growth 96h 1.7µM
Cc1ccc(S(=O)(=O)NN=C2C3CC4CC(C3)CC2C4)cc1	none (no result: CHX counter, LmPK inhibitor, Shiga inhibitor)
C=CCc1ccc(OCCOCCOc2cccc3cccnc23)c(OC)c1	Pf growth 48h inconclusive, Pf growth 96h inconclusive
O=C(COC(=O)c1ccc2c(c1)OCO2)Nc1ncc(Cl)cc1Cl	none
CNCCOc1ccccc1OC(C)C	Pf growth 96h 10µM
CCOc1ccccc1NS(=O)(=O)c1ccc2c(c1)n(C)c(=O)c(=O)n2C	none
O=C(Cn1nc(-c2ccccc2)nc1-c1ccccc1)OC1CCCCC1	Pf growth 48h inconclusive
c1csc(-c2nnc(N3CCOCC3)c3ccccc23)c1	none
CCOc1ccc(C(=O)NC(C(=O)N2CCC2)C(C)C)cc1 (configuration not stated)	none (no result: CHX counter, LmPK inhibitor, Shiga inhibitor)

From PubChem
